# Measured values from PubChem BioAssay (Tox21).
# Where “and” joins values, the source holds several entries; their conditions need not be identical. Identical values can stand only once. Inconclusive results are not listed. Entries that show only a call come without a potency. Some compounds were tested as several samples or in several runs, with calls that do not always agree. Calls of active or inactive are those of the source. Calls follow the shape of the dose curve; as a rule, active = well fitted cell-killing curve with a large enough effect in the repeat runs; inconclusive = weak or mixed curves, or effect the other way; inactive = flat fitted curve, though single readings scatter. Residues, ends and D or L forms follow the SMILES beside them.
# Experiment: qHTS RealTime-Glo MT Cell Viability Assay in HEK293 cells - 8 hour (AID 1224887); also: nearly all actives have a fitted effect of over 50% in size
# Settings: RealTime-Glo luminescence; series mostly up to 76.8 µM
# Excerpt: U.S. Tox21 Program National Center for Advancing Translational Sciences [NCATS] NIH Chemical Genomics Center [NCGC] U.S. Environmental Protection Agency [EPA] National Institutes of Environmental Health Sciences [NIEHS] National Toxicology Program [NTP] U.S. Food and Drug Administration [FDA] Tox21 Assay Overview: Measure of cell viability is critical in the cell-base assay. Analysis of cell viability is necessary for the characterization of cell responses to cytotoxic drugs and environmental stress. A RealTime-Glo MT Cell Viability Assay to monitor cell viability in real time of continues cell culture during 40 hours of compound treatment was used to screen Tox21 10K library compounds in Hek293 cells. The RealTime-Glo MT Cell Viability Assay is a nonlytic, homogeneous, bioluminescent method to measure cell viability in real time using a simple, plate-based method. The assay involves adding NanoLuc luciferase and a cell-permeant prosubstrate to cells in culture. Viable cells reduce the proprietary prosubstrate to generate a substrate for NanoLuc luciferase. This substrate diffuses from cells into the surrounding culture medium, where it is rapidly used by the NanoLuc Enzyme to produce a luminescent signal. The signal correlates with the number of viable cells, making the assay well suited for cytotoxicity studies.
# Tox21 Assay Protocol Summary: The mixture of Hek293 cell suspension and reagents were dispensed at 600cells/6 ul/well in 1536-well tissue culture treated black solid bottom plates using a Multidrop dispenser. After the assay plates were incubated at a 37 C/5% CO2 incubator for 5 hours, 23 nL of compounds dissolved in DMSO, positive and negative controls was transferred to the assay plate by a pintool work station. The plates were incubated at 37 C for 40 hours. The luminescence intensity were measured at 0h, 8h, 16h, 24h, 32h and 40h time points using ViewLux plate reader during compound treatment.
# Potency is read from the fitted curve at half-maximal effect.
row,SMILES,Potency
1,O=C(O)c1cccnc1,inactive
2,CCCC(O)C(CC)CO (stereo not given),inactive
3,NC(N)=O,inactive
4,CC(O)CO (stereo not given),inactive
5,CC(O)CN(CCN(CC(C)O)CC(C)O)CC(C)O (stereo not given),inactive
6,O=S(=O)(O)c1ccc2cc(O)ccc2c1,inactive
7,O=S(=O)(O)NC1CCCCC1,inactive
8,CCCC(CCC)C(=O)O,inactive
9,Cc1cc(=O)[nH]c(=S)[nH]1,inactive
10,O=c1cc[nH]c(=S)[nH]1,inactive
11,O=NO,inactive
12,O=C(O)c1cc(N=Nc2ccc(S(=O)(=O)Nc3ccccn3)cc2)ccc1O,inactive
13,CNC[C@H](O)c1cccc(O)c1,inactive
14,Nc1ccc(C(=O)O)cc1,inactive
15,COC(=O)[C@H](Cc1ccccc1)NC(=O)[C@@H](N)CC(=O)O (H-Asp-Phe-OMe),inactive
16,O=C(O)CCCCC(=O)O,inactive
17,Cc1ccc(C)c(OCCCC(C)(C)C(=O)O)c1,inactive
18,OC(Cn1cncn1)(Cn1cncn1)c1ccc(F)cc1F,inactive
19,Nc1ccc(S(=O)(=O)c2ccc(N)cc2)cc1,inactive
20,Cn1cc[nH]c1=S,inactive

row,SMILES,Potency
1,CCCCC(CC)COC(=O)/C=C/c1ccc(OC)cc1 (stereo not given),inactive
2,CCCCC1C(=O)N(c2ccccc2)N(c2ccccc2)C1=O,inactive
3,O=C1CN(/N=C/c2ccc([N+](=O)[O-])o2)C(=O)N1,inactive
4,Nc1ccn([C@H]2CC[C@@H](CO)O2)c(=O)n1,inactive
5,O=C(O)/C=C\C(=O)O,inactive
6,Nc1ccc(O)c(C(=O)O)c1,inactive
7,O=C(O)CCC(=O)O,inactive
8,NNC(=O)c1ccncc1,inactive
9,O=C(O)c1[nH]n(-c2ccc(S(=O)(=O)O)cc2)c(=O)c1N=Nc1ccc(S(=O)(=O)O)cc1,inactive
10,O=C(O)c1cccc([N+](=O)[O-])c1,inactive
11,Cc1ccccc1C(OCCN(C)C)c1ccccc1 (stereo not given),inactive
12,CCCNC(=O)NS(=O)(=O)c1ccc(Cl)cc1,inactive
13,Cc1cn([C@H]2C[C@H](N=[N+]=[N-])[C@@H](CO)O2)c(=O)[nH]c1=O,inactive
14,COc1c2occc2cc2ccc(=O)oc12,inactive and 21.9 µM (active)
15,CCC1(c2ccccc2)C(=O)NCNC1=O,inactive
16,O=C(O)C(=O)O,inactive
17,NC(N)=NC(=O)c1nc(Cl)c(N)nc1N,inactive
18,NC(=O)NC1NC(=O)NC1=O (stereo not given),inactive
19,N=C(N)c1ccc(OCCCCCOc2ccc(C(=N)N)cc2)cc1,inactive
20,Oc1ccc(/C=C/c2cc(O)cc(O)c2)cc1,inactive
